From PubChem BioAssay (NCATS)
Records with an inconclusive call do not appear. A call without a number means that no potency is given here. Calls of active or inactive are those of the source. Calls follow the shape of the dose curve; as a rule, active = well fitted cell-killing curve with a large enough effect; inconclusive = small, poorly fitted or top-dose-only effect; inactive = no such curve, though single readings can be large or run the other way.

Assay: qHTS of pediatric cancer cell lines to identify multiple opportunities for drug repurposing: Primary screen for LAN-5 cells (AID 1347100)
Settings: LAN-5 neuroblastoma viability, CellTiter-Glo luminescence, 48 h; series mostly up to 46 µM
Excerpt: Drug repurposing or repositioning has been offered as a strategy for drug development in oncology programs. This approach has special potential for childhood cancers and other rare or orphan diseases, where the expected return on new drug development has been a disincentive to pharmaceuticals.
In this project we exploit the poly-pharmacology of drugs to discover new indications via phenotypic screening of a panel of 19 well-characterized cell lines derived from solid tumors seen in children and adolescents. The goal is to identify approved drugs with previously unrecognized anticancer properties that has the potential to reveal new mechanisms and biological processes involved in carcinogenesis or drug resistance. We employed a titration-based paradigm (quantitative high-throughput screening or qHTS), where all compounds were tested at multiple concentrations for their effect on cell viability. Concentration-response curves (CRCs) were derived directly from the primary screen, and both potency and efficacy values were used to identify compounds with robust bioactivity profiles. We screened the NIH Chemical Genomics Center (NCGC) Pharmaceutical Collection (NPC) and Mechanism Interrogation Plate (MIPE) small molecule collections of approved and investigational compounds against these cell lines; and measured metabolically active cells after 48 hours of compound treatment as a proxy for cell viability.
Assay Submitter: Nathalia J. Martinez, National Center for Advancing Translational Sciences, National Institutes of Health, Rockville, MD, USA; email: natalia.martinez@nih.gov
[1] Shen, M et al. Quantitative high-throughput phenotypic screening of pediatric cancer cell lines identifies multiple opportunities for drug repurposing. Oncotarget 2017 Dec 19;9(4):4758-4772. PMID 29435139.
The cells were obtained from University of North Carolina (UNC), Pediatric Preclinical Testing Program (PPT), and Coriell Institute (CI).
qHTS cell viability assay:
Cells were assayed in growth media at a density of 500-1,000 cells/well. Five microliters of cells were dispensed into 1,536-well, white, solid-bottom, TC-treated plates (Greiner Bio One) using a multidrop dispenser and incubated at 37 degrees C, 5% CO2, under a humidified atmosphere for 5 hours. Twenty-three nanoliters of compounds and controls (neutral control DMSO or positive control bortezomib at final concentration of 2.3 µM) were subsequently transferred by Kalypsys pintool. For primary screens, the MIPE collection was tested at 11-point dilutions (final concentrations range from 0.78 nM to 46 µM) and the NPC collection at 8-point dilutions (final concentrations range from 0.59 nM to 46 µM). Compounds tested in follow-up screens were assayed at 11-point dilutions. Cells were incubated for 48 hours, followed by addition of 3 µL of CellTiter-Glo (Promega). After a 15 min incubation at room temperature, samples were analyzed for luminescence intensity using a ViewLux High-throughput CCD imager equipped with clear filters.
Potency is read from the fitted curve at half-maximal effect.

| SMILES | Potency |
| --- | --- |
| CC(C)C[C@H](CC(=O)O)C(=O)N[C@@H](Cc1c[nH]c2ccccc12)C(=O)N[C@@H](C)c1ccccc1 | 2.64 µM (active) |
| CC(=O)CCCCn1c(=O)c2c(ncn2C)n(C)c1=O | inactive |
| CN[C@@H](C)C(=O)N[C@H]1CN(C(=O)CC(C)C)CC[C@H]2CC[C@@H](C(=O)NC(c3ccccc3)c3ccccc3)N2C1=O | 0.187 µM (active) |
| CNC(=O)c1ccccc1Sc1ccc2c(C=Cc3ccccn3)n[nH]c2c1 | 0.743 µM (active) |
| CCCCCN(C)CCC(O)(P(=O)(O)O)P(=O)(O)O | inactive |
| CC(C)(Cc1ccc2ccccc2c1)NC[C@@H](O)COc1cccc(Cl)c1C#N | 18.7 µM (active) |
| CN1C[C@H]2c3ccccc3Oc3ccc(Cl)cc3[C@@H]2C1 | inactive |
| Cc1ccc(C(=O)Nc2cccc(C(F)(F)F)c2)cc1Nc1nc(-c2cccnc2)nc2c1cnn2C | 13.2 µM (active) |
| CCOC1OC(=O)C[C@H]1NC(=O)[C@@H]1CCCN1C(=O)[C@@H](NC(=O)c1ccc(N)c(Cl)c1)C(C)(C)C (stereo not given in full) | 0.833 µM (active) |
| Clc1ccc(-c2nc3sccn3c2C=NOCc2ccc(Cl)c(Cl)c2)cc1 | inactive |
| CCC(CC)[C@H](NC(C)=O)[C@@H]1[C@H](O)[C@@H](C(=O)O)C[C@@H]1N=C(N)N | inactive |
| C[N+](C)(C)CC(=O)O | inactive |
| C[C@H](NC(=O)c1sccc1OCc1ccc(Cl)cc1)c1ccccc1 | inactive |
| C[C@]12CC[C@@H]3c4ccc(O)cc4C[C@@H](CCCCCCCCCS(=O)CCCC(F)(F)C(F)(F)F)[C@H]3[C@H]1CC[C@H]2O (stereo not given in full) | inactive |
| CC(=Cc1ccccc1)C=C1SC(=S)N(CC(=O)O)C1=O | inactive |
| Nc1ncnc2c1ncn2[C@@H]1O[C@H](CO)C[C@@H]1O | inactive |
| CC(C)(C(=O)NCC(F)(F)C(F)(F)F)C(=O)N[C@@H]1C(=O)Nc2ccccc2-c2ccccc21 | 0.662 µM (active) |
| CC(=O)N[C@@H](CS)C(=O)O | inactive |
| O=C1c2c(O)cc(O)cc2O[C@H](c2cc(O)c(O)c(O)c2)[C@H]1O | 26.4 µM (active) |
| NS(=O)(=O)c1cccc2c1C(=O)c1cccc(O)c1C2=O | 1.05 µM (active) |

| SMILES | Potency |
| --- | --- |
| CC(=NNC(=S)N1CCC1)c1ccccn1 | 0.935 µM (active) |
| CC(C)C(=O)Oc1ccc(CO)cc1[C@H](CCN(C(C)C)C(C)C)c1ccccc1 | inactive |
| CN1CCN(CCOc2cc(OC3CCOCC3)c3c(Nc4c(Cl)ccc5c4OCO5)ncnc3c2)CC1 | 18.7 µM (active) |
| O=C1C[C@@H](c2ccc(O)cc2)Oc2cc(O)cc(O)c21 | inactive |
| COc1ccc2cccc(CCNC(C)=O)c2c1 | inactive |
| O=C(NCCN1CCOCC1)c1ccc(Cl)cc1 | inactive |
| Clc1ccc(Cn2c(CN3CCCC3)nc3ccccc32)cc1 | inactive |
| O=C(Nc1c(Cl)cncc1Cl)c1ccc(OC(F)F)c(OCC2CC2)c1 | inactive |
| Nc1ncnc2ccccc12 | inactive |
| CN(C[C@@H]1COCCO1)S(=O)(=O)Nc1ccc2ccc3ncc(-c4cnn(C)c4)cc3c(=O)c2c1 | 14.8 µM (active) |
| NC(CO)(CO)CCc1ccc(Sc2cccc(OCc3ccccc3)c2)cc1Cl | 4.18 µM (active) |
| CCCNC(=O)NS(=O)(=O)c1ccc(Cl)cc1 | inactive |
| O=C(O)c1ccc(-c2cc3cccnc3c(-c3ccc4nonc4c3)n2)cc1 | 20.9 µM (active) |
| COc1ccc(-c2oc3c(CC=C(C)C)c(OC4O[C@H](CO)[C@@H](O)[C@H](O)[C@@H]4O)cc(O)c3c(=O)c2OC2O[C@@H](C)[C@H](O)[C@@H](O)[C@@H]2O)cc1 (stereo not given in full) | 23.5 µM (active) |
| c1ccc2c(Cc3c[nH]c4ccccc34)c[nH]c2c1 | 23.5 µM (active) |
| COc1cc(N2CCC(N3CCN(C)CC3)CC2)ccc1Nc1ncc(Cl)c(Nc2ccccc2S(=O)(=O)C(C)C)n1 | 0.001 µM (active) |
| COCCCCC(=NOCCN)c1ccc(C(F)(F)F)cc1 | inactive |
| C[C@@H](O)[C@H]1C(=O)N2C(C(=O)O)=C(S[C@@H]3CN[C@H](C(=O)N(C)C)C3)[C@H](C)[C@H]12 | inactive |
| O=c1cc(-c2ccc(O)cc2)oc2cc(O)cc(O)c12 | 3.32 µM (active) |
| NCCS | inactive |
